The list is not random: actives were taken first. Their share in the collection is about 5.2%.
Tau fibril ThT – inhibitors of human tau fibril formation, thioflavin T binding. P10636. recombinant tau K18 P301L, heparin-induced fibrillization, ThT fluorescence. Potency, µM (doses to about 57.4 µM), inactives show at the highest dose activity, negative = inhibition, most hits filed as inhibitors. 270,000 tested, 2.1% active; also: potency is read from the fitted curve at half-maximal effect; nearly all actives have a fitted effect of over 55% in size
Target sequence (P10636 561-689 P618L limits assumed): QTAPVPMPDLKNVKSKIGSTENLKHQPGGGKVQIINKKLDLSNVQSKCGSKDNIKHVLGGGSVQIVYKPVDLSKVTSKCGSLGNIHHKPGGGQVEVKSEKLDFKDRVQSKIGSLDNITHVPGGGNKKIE
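Fibril formation assay: tau K18 P301L at 15 uM with trace Alexa 594 label, heparin inducer 20 uM, pH 7 sodium acetate buffer, 37 C for 6 hr; endpoint ThT signal.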
Tau fibril FP – inhibitors of human tau fibril formation. P10636. K18 P301L tau heparin fibrillization, Alexa594 FP, 6 h. Potency, µM (top dose mostly 57.7 µM), for the others: at the top dose activity, negative = inhibition, most hits filed as inhibitors. 280,000 tested, 0.39% active. AID 1468; also: potency is read from the fitted curve at half-maximal effect; nearly all actives have a fitted effect of over 55% in size
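K18 P301L tau (15 uM unlabeled/0.24 uM Alexa 594-labeled, final) + compound + heparin 20 uM final; 100 mM NaOAc pH 7; 6 hr 37 C; ThT 30 uM final added, 1 hr RT; FP ex 555/em 632 nm.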
FBPA coupling cs – coupling enzyme interference in Giardia aldolase counter-screen; coupling enzyme system counterscreen, AmpLite Red fluorescence; activity change, negative = inhibition, % at 58.2 µM, hits read low; 290,000 tested, 0.67% active; in the data active = activity change below about -30%
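Final compound at 57.5 uM, incubated 10 min at RT with coupling enzyme reagent (glyceraldehyde-3-phosphate), then 20 min with substrate and AmpLite Red detection. Fluorescence read at 525/598 nm; tests interference with the coupling assay, not aldolase inhibition.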
Sfp inh – blocks B. subtilis Sfp PPTase activity; Biochemical Sfp PPTase activity, qHTS; Potency, µM, without a hit: largest response in the series, negative = inhibition, most hits filed as inhibitors; 310,000 tested, 3.5% active;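 also: the enzyme is Sfp with the accession as filed and its product quenches rhodamine fluorescence; potency is read from the fitted curve at half-maximal effect; 0% = enzyme reaction without inhibitor and -100% = no enzyme wells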
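Sfp 15 nM + cpd, 15 min RT; start w/ rhodamine-CoA 5 uM, BHQ-2-YbbR 12.5 uM (final); 50 mM Hepes pH 7.6, 10 mM MgCl2, 0.01% NP-40, 0.01% BSA; read 525/598 nm at 0 and 30 min.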
Tau fluor cs – counter-screen for tau fibril formation inhibitors; tau K18 P301L (four-repeat tau fragment) Alexa594 fluorescence, heparin fibrillization; Potency, µM (top dose mostly 57.7 µM), for inactives: at the highest dose activity change, negative = decrease; 280,000 tested, 0.93% active; AID 1463; also: potency is read from the fitted curve at half-maximal effect; nearly all actives have a fitted effect of over 55% in size
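Human K18 P301L tau (15 uM unlabeled plus 0.24 uM Alexa 594-labeled, final) in 100 mM sodium acetate pH 7 was mixed with compound and 20 uM heparin and incubated 6 hr at 37 C.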
The depositor's hits bear a star; ? = inconclusive; nt = no result given; ! = not confirmed by another sample; [ ] = another dose, or the depositor's remark. Unless noted, calls follow the shape of the dose curve; as a rule, active = well fitted curve in the direction sought with a large enough effect; inconclusive = small, poorly fitted or top-dose-only effect, or another doubt; inactive = no such curve, though single readings can be large; an effect the other way counts as inactive or inconclusive. Unless noted, % is scaled to controls: 0 for no effect and ±100 for the full control effect.

SMILES | Tau fibril ThT | Tau fibril FP | FBPA coupling cs | Sfp inh | Tau fluor cs
O=C(Oc1ccccc1)N1CCC[C@@]2(CCN(C(c3ccccc3)c3ccccc3)C2)C1 | nt | nt | -34* | 1% | nt
CCOP(=O)(C1=C(O)C(=O)C(C(C)(C)C)=CC1=O)c1ccccc1 (centres undefined) | 22µM* | ? | -13 | 40µM* | -22%
NC(N)=N/N=C/c1ccc(N(c2ccccc2)c2ccccc2)cc1 | nt | nt | 0 | 40µM* | nt
Cc1ccc(N2C(=O)NC(=O)/C(=C\C=C\c3ccco3)C2=O)cc1 | nt | 13µM* | 2 | ? | ?
COc1ccc(OC)c([C@H](O)[C@H](C)N)c1 | nt | nt | 0 | 29% | nt
CSc1ccc(CN2CCN(C(=O)COc3cccc(C)c3)CC2)cc1 | 0% | 9% | -3 | 71µM* | 8%
CNc1ccc(C(=O)CC(O)CCC(C)C2OC(=O)CC(O)CC(=O)CC(O)CC(O)CC(O)CC(O)CC3(O)CC(O)C(C(=O)OC)C(CC(O[C@@H]4OC(C)C(O)C(N)C4O)/C=C/C=C/C=C/C=C/C=C/C=C/C=C/C2C)O3)cc1 (some centres undefined) | ? | -12% | -2 | -14% | -16%
O=[P+](Cc1ccccc1)Cc1ccccc1 | -8% | -3% | 2 | 23% | -5%
Cc1ccc(N2C(=O)NC(=O)/C(=C\c3cc(C)n(-c4ccc(C(=O)O)cc4)c3C)C2=O)cc1 | nt | nt | 9 | -23% | nt
COCCNC(=O)c1c(NC(=O)c2ccc(Br)o2)n(Cc2ccccc2)c2nc3ccccc3nc12 | ? | -8% | -44* | 28µM* | -29%
O=[As]O[As]=O (centres undefined) | nt | nt | nt | 23% | nt
O=C1CC2OCC=C3CN4CCC56c7ccccc7N1C5C2C3CC46 (centres undefined) | nt | nt | -2 | -13% | nt
Cn1cccc1/C=C1\C(=O)NC(=O)N(Cc2ccco2)C1=O | ? | 1% | -3 | -20% | -24%
CSc1ncc(/C=C2/C(=O)NC(=O)N(c3ccc(C(C)C)cc3)C2=O)cn1 | 25µM* | ? | -1 | 79µM* | -18%
COc1ccc(N/N=C/c2c(O)n(-c3cccc(C)c3)c(=O)[nH]c2=O)cc1 | ? | -13% | 1 | -27% | -23%
CC1OC(OC2C(O)CC(OC3C(O)CC(OC4CCC5(C)C(CCC6C5CCC5(C)C(C7=CC(=O)OC7)CCC65O)C4)OC3C)OC2C)CC(O)C1O (centres undefined) | -22% | 11% | 5 | 24% | 4%
N#C/C(=C\c1ccc(O)c(O)c1)C(=O)NCCCNC(=O)/C(C#N)=C/c1ccc(O)c(O)c1 | 10µM* | 8% | nt | nt | ?
C=C1C(=O)O[C@H]2C[C@@H](C)[C@@H]3C=CC(=O)[C@@]3(C)C[C@H]12 | 18µM* | ? | 6 | 11% | -9%
COC(=O)c1c(N)n(Cc2ccc(OC)cc2)c2nc3ccccc3nc12 | 3% | 12% | -2 | -5% | -29%
c1ccc(CNCCc2ccc3c(c2)OCO3)nc1 | -1% | 3% | 0 | -4% | 2%
CN1C[C@H](C(=O)N[C@]2(C)O[C@@]3(O)[C@H]4CCCN4C(=O)[C@H](Cc4ccccc4)N3C2=O)C[C@H]2c3cccc4[nH]cc(c34)C[C@@H]21 | ? | 7% | -1 | -14% | 7.1µM*[quencher]
Cc1ccc(N2C(=O)NC(=O)/C(=C\C=C\c3ccco3)C2=O)cc1C | 13µM* | ? | 0 | -71% | -14%
CN1C(=O)/C(=C\c2ccc(N3CCCCC3)o2)C(=O)NC1=S | ? | -11% | 1 | -14% | -8%
NC(C(=O)O)c1cc(=O)[nH]o1 (centres undefined) | -2% | -2% | nt | 79µM* | 1%
COC(=O)[C@@H]1[C@@H](O)[C@@]2(O)c3c(OC)cc(OC)cc3O[C@@]2(c2ccc(OC)cc2)[C@H]1c1ccccc1 | -9%[11.5 µM] | -5%[11.6 µM] | 1 | 10% | -10%[11.6 µM]
SMILES | Tau fibril ThT | Tau fibril FP | FBPA coupling cs | Sfp inh | Tau fluor cs
COc1ccc2c(c[n+](C)c3c4cc5c(cc4ccc23)OCO5)c1OC | 13µM* | ? | -39*! | 50µM* | 16µM*[quencher]
Cc1ccc(N2C(=O)NC(=O)/C(=C/c3ccc(OC(=O)c4cccs4)cc3)C2=O)cc1 | ? | -9% | 5 | 45µM* | -13%
C(=C\c1ccccc1)/CN1CCN(CCOC(c2ccccc2)c2ccccc2)CC1 | -15% | -5% | nt | 56µM* | -14%
N#Cc1c(/N=C/c2c(O)n(Cc3ccco3)c(=O)[nH]c2=O)sc2c1CCCC2 | 20µM* | ? | -1 | 79µM* | -23%
COc1cccc([C@@]2(O)CCCCC2CN(C)C)c1 (some centres undefined) | nt | nt | -1 | 17% | nt
CCn1c(O)c(C(c2ccccn2)c2c(O)n(CC)c(=S)[nH]c2=O)c(=O)[nH]c1=S | ? | ? | -3 | 50µM* | -18%
CN1CCN(c2ccc(/C=C3\C(=O)NC(=S)N(c4cccc(Br)c4)C3=O)o2)CC1 | 16µM* | -14% | -1 | 10% | -19%
O=c1[nH]c(=S)n(Cc2ccco2)c(O)c1C=NCc1cccs1 | -8% | -7% | 2 | -1% | -22%
COc1ccc(CN2C(=O)NC(=O)/C(=C\c3cccc(OC)c3OC)C2=O)cc1 | ? | -2% | 9 | 79µM* | -14%
CCCCNC(=O)c1c(N)n(CCCOC)c2nc3ccccc3nc12 | ? | -9% | -39* | -21% | ?
CN(C)c1ccc(/C=C/C=C2/C(=O)NC(=O)N(c3ccccc3)C2=O)cc1 | 4µM* | ? | -8 | 45µM* | ?
CCn1c(O)c(C=NCc2ccccc2)c(=O)[nH]c1=S | -14% | -5% | 2 | 5% | -15%
C=CCN1C(=O)/C(=C/c2ccc3c(c2)CCCN3CCC)C(=O)NC1=S | ? | ? | -4 | 25µM* | -20%
COC(=O)c1cc(NC(=O)Cn2nc(-c3ccccc3)c3c(c2=O)CCCC3)cc(C(=O)OC)c1 | 1% | ? | nt | nt | -26%
CN1C(=O)/C(=C/c2ccc(N3CCCCCC3)o2)C(=O)NC1=S | 14µM* | -2% | 2 | 50µM* | -12%
COc1ccc(N2C(=O)C(Cl)=C(N3CCN(Cc4ccccc4)CC3)C2=O)cc1 | 25µM* | 28µM* | -3 | 2% | -30%
O=C(N/N=C/c1c(O)n(CCC2=CCCCC2)c(=S)[nH]c1=O)c1ccccc1 | 25µM* | ? | 10 | 8% | ?
CN(C)C(CSC(N)=O)CSC(N)=O | nt | nt | -2 | -28% | nt
